Laboratory results reported in PubChem BioAssay (Tox21).
Unmarked numbers belong to inactive results. Active and inactive are the calls of the source. The call rests on the fitted dose curve; in most records, active means well fitted activation curve with a large enough effect in the repeat runs; inconclusive means weak or mixed curves; inactive means flat fitted curve, though single readings scatter.

The compounds below were run against Androgen receptor (Homo sapiens) (UniProt P10275) (assay: qHTS assay to identify small molecule agonists of the androgen receptor (AR) signaling pathway using the MDA cell line (AID 743040; further: nearly all actives have a fitted effect of over 20% in size)). Settings: MDA-kb2 AR-luc cells, MMTV luciferase, 16 h, stronger effect = higher value; series mostly up to 70.3 µM.
Excerpt: National Center for Advancing Translational Sciences [NCATS]
NIH Chemical Genomics Center [NCGC]
U.S. Environmental Protection Agency [EPA]
National Institutes of Environmental Health Sciences [NIEHS]
National Toxicology Program [NTP]
U.S. Food and Drug Administration [FDA]
Androgen receptor (AR), a nuclear hormone receptor, plays a critical role in AR-dependent prostate cancer and other androgen related diseases. Endocrine disrupting chemicals (EDCs) and their interactions with steroid hormone receptors like AR may cause disruption of normal endocrine function as well as interfere with metabolic homeostasis, reproduction, developmental and behavioral functions. To identify the compounds that activate AR signaling, MDA-kb2 AR-luc cell line (from ATCC, deposited by Wilson et al.) was used to screen the Tox21 10K compound library. MDA-kb2 AR-luc cell line is human breast carcinoma cell line that was stably transfected with a luciferase reporter gene under control of the MMTV promoter containing response elements for both androgen receptor (AR) and glucocorticoid receptor (GR).
Tox21 Assay Protocol Summary:
MDA-kb2 AR-luc cells were dispensed at 3,000 cells/5 uL/well of culture medium into white wall/solid-bottom 1536-well plates using a Multidrop Combi (ThermoFisher Scientific, Waltham, MA) dispenser. After the assay plates were incubated at 37C and 0% CO2 for 5 h, 23 nL of compounds dissolved in DMSO, positive controls or DMSO only was transferred to the assay plate by a Pintool station (Kalypsys, San Diego, CA). The plates were incubated at 37C and 0% CO2 for 16 h. Then 4 uL of ONE-Glo reagent (Promega, Madison, WI) was added to each plate using a Bioraptr Flying Reagent Dispenser (FRD) workstation (Beckman Coulter, Indianapolis, IN, USA) and luminescence was quantified on a ViewLux (PerkinElmer, Shelton, CT) plate reader after 30 min incubation at room temperature.
On the % scale 0 is the no-effect control and ±100 the full control effect.

Androgen receptor (Homo sapiens), sequence (P10275 whole entry, looked up): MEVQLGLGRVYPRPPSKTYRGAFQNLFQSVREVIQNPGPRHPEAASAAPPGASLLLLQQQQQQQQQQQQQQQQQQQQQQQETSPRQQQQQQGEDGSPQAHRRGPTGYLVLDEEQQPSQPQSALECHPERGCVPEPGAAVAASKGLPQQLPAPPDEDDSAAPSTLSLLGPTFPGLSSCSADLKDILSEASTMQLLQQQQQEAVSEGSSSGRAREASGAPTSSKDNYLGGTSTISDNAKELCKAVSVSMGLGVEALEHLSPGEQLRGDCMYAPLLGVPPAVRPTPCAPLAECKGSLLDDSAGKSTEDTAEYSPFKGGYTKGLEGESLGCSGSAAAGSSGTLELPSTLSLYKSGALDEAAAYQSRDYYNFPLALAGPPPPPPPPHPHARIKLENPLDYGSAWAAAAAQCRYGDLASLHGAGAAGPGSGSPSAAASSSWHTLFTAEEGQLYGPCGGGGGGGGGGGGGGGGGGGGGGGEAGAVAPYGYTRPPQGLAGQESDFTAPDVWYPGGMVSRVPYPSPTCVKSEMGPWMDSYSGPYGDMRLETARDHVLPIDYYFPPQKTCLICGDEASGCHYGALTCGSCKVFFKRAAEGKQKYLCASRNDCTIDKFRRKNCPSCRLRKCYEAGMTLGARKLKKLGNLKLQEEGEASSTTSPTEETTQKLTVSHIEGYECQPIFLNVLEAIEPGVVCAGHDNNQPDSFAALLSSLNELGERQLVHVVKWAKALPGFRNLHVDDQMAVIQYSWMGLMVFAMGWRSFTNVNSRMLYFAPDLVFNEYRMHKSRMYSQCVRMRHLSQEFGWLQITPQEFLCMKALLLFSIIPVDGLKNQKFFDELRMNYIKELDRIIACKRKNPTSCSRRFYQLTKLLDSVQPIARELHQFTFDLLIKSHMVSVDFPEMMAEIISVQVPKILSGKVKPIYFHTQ

Row | SMILES | outcome | activity change
1 | CCCCCCC[CH2][Sn]([Cl])([Cl])[CH2]CCCCCCC | inactive | –
2 | O=S1OCC2C(CO1)C1(Cl)C(Cl)=C(Cl)C2(Cl)C1(Cl)Cl (stereo not given) | inactive | –
3 | O=c1[nH]c(Cl)c(Cl)cc1Cl | inactive | –
4 | Cc1ccc(C)c2ccccc12 | inactive | –
5 | Cc1nn(-c2cc(NS(C)(=O)=O)c(Cl)cc2Cl)c(=O)n1C(F)F | inactive | –
6 | CC1=C2C[C@H]3[C@@H](CC=C4C[C@@H](O)CC[C@@]43C)[C@@H]2CC[C@]12O[C@@H]1C[C@H](C)CN[C@H]1[C@H]2C | inactive | –
7 | CC(C)N(C(=O)CCl)c1ccccc1 | inactive | –
8 | Nc1c(Cl)c(Cl)c(Cl)c(Cl)c1Cl | inactive | –
9 | COP(=O)(OC)O/C(=C\Cl)c1cc(Cl)c(Cl)cc1Cl | inactive | –
10 | CCN1CCC2(CC1)COc1cc3c(cc12)N(C(=O)c1ccc(-c2ccc(-c4nnc(C)o4)cc2C)cc1)CC3 | inactive | –
11 | [O]=[Cr](=[O])([OH])[O][Cr](=[O])(=[O])[OH] | inactive | –
12 | BrCCCBr | inactive | –
13 | CCOP(=S)(OCC)SC(CCl)N1C(=O)c2ccccc2C1=O (stereo not given) | inactive | –
14 | C=CCOC(=O)c1ccccc1N | inactive | –
15 | N#Cc1sc2c(=O)c3ccccc3c(=O)c=2sc1C#N | inactive | –
16 | O=C1C2(Cl)C3(Cl)C4(Cl)C(Cl)(Cl)C5(Cl)C3(Cl)C1(Cl)C5(Cl)C24Cl (stereo not given) | inactive | –
17 | ClC1(Cl)C2(Cl)C3(Cl)C4(Cl)C(Cl)(Cl)C5(Cl)C3(Cl)C1(Cl)C5(Cl)C24Cl (stereo not given) | inactive | –
18 | COc1ccc2c(c1OC)C(=O)O[C@@H]2[C@H]1c2cc3c(cc2CCN1C)OCO3 | inactive | –
19 | CCOP(=S)(OCC)Oc1cc(C)nc(N(CC)CC)n1 | inactive | –
20 | CC(C)NCC(O)c1ccccc1Cl (stereo not given) | inactive | –

Row | SMILES | outcome | activity change
21 | BrCC(Br)(Br)Br | inactive | –
22 | CCOP(=O)(OCC)Oc1nc(Cl)c(Cl)cc1Cl | inactive | –
23 | CCC[CH2][Sn]([CH2]CCC)([CH2]CCC)[O][Sn]([CH2]CCC)([CH2]CCC)[CH2]CCC | – | -9.89% [at 8.47 µM]
24 | O=C(NC(=O)c1ccccc1Cl)Nc1ccc(OC(F)(F)F)cc1 | inactive | –
25 | S=C=Nc1ccccc1 | inactive | –
26 | N#CC(C#N)=NNc1cccc(Cl)c1 | inactive | –
27 | CC(C)=CC1C(C(=O)OC(C#N)c2cccc(Oc3ccccc3)c2)C1(C)C (stereo not given) | inactive | –
28 | Cc1ccccc1OP(=O)(Oc1ccccc1C)Oc1ccccc1C | inactive | –
29 | [Cl][Hg][c]1ccccc1 | inactive | –
30 | COc1ccc(Cc2nccc3cc(OC)c(OC)cc23)cc1OC | inactive | –
31 | CCO/N=C(\CC)C1=C(O)CC(c2c(C)cc(C)cc2C)CC1=O (stereo not given) | inactive | –
32 | O=NN(CCO)CCO | inactive | –
33 | O=C1C(Cl)=C(Cl)C(=O)C(Cl)=C1Cl | inactive | –
34 | N#Cc1c2ccccc2cc2ccccc12 | inactive | –
35 | C[C@H]1[C@H](c2ccc(Cl)cc2)SC(=O)N1C(=O)NC1CCCCC1 | inactive | –
36 | CC(=O)[O][Pb]([c]1ccccc1)([c]1ccccc1)[c]1ccccc1 | inactive | –
37 | Fc1ccc(C(OCCN2CCN(CCCc3ccccc3)CC2)c2ccc(F)cc2)cc1 | inactive | –
38 | Oc1cc(Cl)c(Cl)c(Cl)c1Cl | inactive | –
39 | CCC(OC(C)=O)C(CC(C)NC)(c1ccccc1)c1ccccc1 (stereo not given) | inactive | –
40 | S=C=NCCc1ccccc1 | inactive | –
